INHIBITION data for 65 compounds are collected here from ChEMBL document CHEMBL4513216, “Probing the Open Global Health Chemical Diversity Library for Multistage-Active Starting Points for Next-Generation Antimalarials” (ACS Infect Dis, 2020).

Each structure is given as a SMILES string. About 8,600 (12%) of roughly 69,000 compounds showed an effect of 50% or more. The entries come from a sample that favours strong results as a whole.

This test deals with Plasmodium berghei. As to the kind of experiment: Screen against P. berghei liver stage (PbLuc), transformed with Luciferase, at 10uM. It counts as functional, HepG2. The conditions noted are these: tested at 10 uM.
In the case of `CCCc1nnc(NC(=O)NC(C)Cn2cccn2)s1` (stereo not given), the INHIBITION amounted to -45.6%. In the case of `O=C(CC1CCCC1)N1CCC(c2nnc(-c3ccccn3)o2)CC1` it was -18.1%; in that of `O=C([C@H]1CN(Cc2nccs2)C[C@H]2OCC[C@@H]12)N1CCCCO1`, 22.2%.

As for `COc1ccccc1C1(CNc2snc(Cl)c2C#N)CCCC1`, the INHIBITION stood at 80.2%. Take `CC(Cn1cc(Br)cn1)C(=O)Nc1ccc(Cl)cn1` (stereo not given): the INHIBITION is on record as 56%. In the case of `Cc1cc(CNC(=O)C2CC(=O)N(CCN(C)C)C2)cc(C)n1` (stereo not given), the INHIBITION is given as 16.5%. For `CCCN1CCN(C(=O)c2ccc(Cl)cn2)[C@H]2CS(=O)(=O)C[C@H]21`, the INHIBITION is recorded as 37.6%. In the case of `Cn1cc(CN2CCCC3(CCN(c4nncs4)C3)C2)cn1` (stereo not given) it was 22.4%. Consider `CN1CCN(Cc2cnc3n2CCN(Cc2cccnc2)CC3)CC1`, for which the INHIBITION is given as -1.36%. For `CN(C)c1ccc2c(c1)CN(C(=O)c1c[nH]cn1)C2c1cnco1` (stereo not given) the value was 76.3%.

With `CCn1ccnc1CN1CCN(Cc2cc(C#N)ccc2F)CC1`, the INHIBITION came out at 35.9%. Take `CCc1c(-c2ccccc2)nc2c(c(C)c(C)n2CCN(C)C)c1N`: the INHIBITION is 45%. As for `Cc1ccc(O)c(C(=O)N2CCCC(NC(=O)C(C)C)C2)c1` (stereo not given), the INHIBITION is listed as 5.9%. For `Cc1ccc(CNC(=O)COc2ccc3c(c2)OCC3O)cc1` (stereo not given) the value was 0.266%; for `COC(=O)c1cccc(C(=O)NCc2ccco2)n1`, 41.6%; for `Cc1ccc(C)c(C(=O)CN2C(=O)c3ccccc3CS2(=O)=O)c1`, 56.8%.

As for `O=C(NCc1cccnc1)[C@@H]1C[C@H]2[C@H](CCN2c2ncc(F)cn2)O1`, the INHIBITION was 21.8%. Consider `CC(NCc1cccn1C)c1noc(-c2ccc(Cl)cc2)n1` (stereo not given), for which the INHIBITION is given as -1.15%.

`COCCc1nc(-c2cnn3c(C)cc(C)nc23)no1`: the INHIBITION was 34.6%. Regarding `O=C(Cc1ccc(Cl)s1)Nc1ccc2c(c1)C(=O)NC2=O`, the INHIBITION came to -97.9%. `CCCS(=O)(=O)NCC(O)c1c(Cl)cccc1Cl` (stereo not given): the INHIBITION is given as 0.87%. Consider `CC[C@@H]1N(Cc2cc(OC)cc(OC)c2)CCC[C@]12CCC(=O)N2C`, for which the INHIBITION turned out to be -54.1%. On to `COc1ccc2c(c1)CCCN2C(=O)NC1CCCCNC1=O` (stereo not given), for which the INHIBITION is recorded as 44.3%.

In the case of `c1cnc(N2CCOC3(CCN(CC4CCOC4)CC3)C2)nc1` (stereo not given), the INHIBITION is given as 8.64%. For `Cc1cnn(C2CCCN(C(=O)CCc3ccncc3)C2)c1` (stereo not given) the value was 26.4%; for `CC(=O)NCc1ccc(C(=O)N2CCCC2c2cnn(C)c2)s1` (stereo not given), -25.9%; for `CC(C)N1CCCn2nc(C(=O)NCc3ccccc3F)cc2C1`, 62.6%. As for `Cc1cnn(CC2CCCCN2C(=O)c2nccnc2N)c1` (stereo not given), the INHIBITION was -19.9%.

`COCCCS(=O)(=O)N1CCN(C(C)(C)CO)CC1`: the INHIBITION was determined as 27.65%. For `CS(=O)(=O)c1cccc(C(=O)NCc2nc3cc(F)ccc3[nH]2)c1` the value was 64.5%; for `Cc1cc(C)n(CC2CCCN2C(=O)CCc2ccco2)n1` (stereo not given), 27.25%.

For the compound `COc1cccc(OCCNS(=O)(=O)Cc2ccccc2)c1`, the INHIBITION was determined as 10.7%.

`O=C(NCc1nnc2n1CCC2)c1cn(-c2ccccc2Br)nn1`: the INHIBITION is given as 50.4%. For `CC(C)N(CC(N)=O)Cc1csc(COc2ccc(F)cc2)n1` the value was 81.5%; for `CCn1cc(CNc2ccc3nccnc3c2)cn1`, 18.8%; for `CN(C)CC(=O)NC1CC(C)(C)Cc2nc(C(C)(C)C)ncc21` (stereo not given), 43.6%. For `COCCCNC(=O)Nc1cccc(Cl)c1-n1cccn1` the value was -31.5%; for `Cc1nc(C(=O)N2CCOC(Cc3ccccc3)C2)co1` (stereo not given), -48.5%; for `CCS(=O)(=O)N1CCN(Cc2cccnc2)c2nc(C)ccc2C1`, 38.1%. `Cc1ccc(CNS(=O)(=O)C=c2[nH]c(=O)n3cccc3c2=O)cc1`: the INHIBITION is given as 0%. For `COCCN(C)c1ccc(NCc2cccnc2)nc1` the value was 15.1%; for `O=c1[nH]cc(Nc2ccc(Cl)cc2)c(=O)[nH]1`, 15.4%.

As for `Cc1nc(C2CCCN(C(=O)c3cccc4c3OCO4)C2)sc1C` (stereo not given), the INHIBITION stood at 40%.

In the case of `Cc1cc(C(=O)NCC2CCS(=O)(=O)C2)ccc1NC(=O)c1ccco1` (stereo not given), the INHIBITION is reported as 40.2%.

With `Cc1c(NCc2ccccc2C#N)cccc1-n1cnnn1`, the INHIBITION is 62.4%.

As to `CS(=O)(=O)NCc1cn2c(n1)CN(Cc1cccnc1)CC2`, the INHIBITION was -12.2%. Take `COc1ccc(C2Nc3cc(Cl)ccc3C3=NCCN32)cc1CO` (stereo not given): the INHIBITION was determined as 46%.

Regarding `Cc1ccc(CN2CCN(Cc3nccn3C)[C@H]3CS(=O)(=O)C[C@H]32)o1`, the INHIBITION was 24.9%. `Cn1cc2c(n1)C(CNC1CCOCC1)OCC2` (stereo not given): the INHIBITION is 4.02%.

As for `Cc1cccc(CN2C[C@@H]3CC[C@H]2CN(Cc2[nH]cnc2C)C3)n1`, the INHIBITION is recorded as 58.5%. In the case of `COc1cccc(F)c1CN1CCC(c2nccc(C)n2)C1` (stereo not given) it was 1.35%; in that of `CCC(=O)NC1CCCN(C(=O)c2ccc(OCC3CC3)nc2)C1` (stereo not given), 78.8%; in that of `c1ccc(-n2ccc(CN3CCCCC3Cn3cncn3)n2)cc1` (stereo not given), -10.1%.

As for `Cc1nn(C2CCCC2)c2nc(C(C)(C)CN3CCN(C)CC3)[nH]c12`, the INHIBITION is on record as 49.4%. In the case of `NC(=O)Cn1c(CO)cnc1SCC(=O)NCc1ccccc1`, the INHIBITION is 15%. Regarding `O=C([C@H]1COC[C@H]2CN(CC3CC3)C[C@H]21)N1CCOCC1`, the INHIBITION came to 60%. In the case of `Cc1nnc(CN(Cc2ccc3c(c2)OCO3)C2CCCCC2)o1` it was -9.76%; in that of `NC(=O)C1CN(C(=O)Nc2ccccc2-c2cccs2)CCO1` (stereo not given), 57.2%; in that of `COCCS(=O)(=O)Cc1nnnn1-c1ccccc1`, 26.9%. `Cc1noc2ncc(C(=O)N3CCCC(n4ccnc4C)C3)cc12` (stereo not given): the INHIBITION came out at 32.3%. For `O=C(CCCn1cncn1)NC1(c2cccc(Br)c2)CC1`, the INHIBITION came out at 27.5%. Consider `CN(Cc1cnn(C)c1)CC1CCCN1c1cccnn1` (stereo not given), for which the INHIBITION worked out at 5.7%. As for `COc1ccccc1CN1CC[C@]2(C[C@@H](OC)CO2)C1`, the INHIBITION is -79.4%. For `Cc1cc(C)n(CC2CCCCN2C(=O)c2ccc(C(N)=O)cc2)n1` (stereo not given) the value was -10.6%; for `O=C(Cc1cccs1)NS(=O)(=O)c1cccc2cnccc12`, 36.3%.
